Data on five compounds can be found in PubChem BioAssay (NCATS).

Results filed as inconclusive are left out. Unmarked numbers belong to inactive results. The source made the active and inactive calls. Calls come from the whole dose curve; as a rule, active = well fitted curve in the direction sought with a large enough effect; inconclusive = small, poorly fitted or top-dose-only effect, or another doubt; inactive = no such curve, though single readings can be large; an effect the other way counts as inactive or inconclusive. Bridge positions count the residues as written; N and C are the ends. Square brackets hold non-standard residues; d marks the D form. Side chains are listed from the residue outwards. Peptide text beside a SMILES is read from it. * marks the point of attachment. Phg(4-OMe) = COc1ccc([C@H](N)C(=O)O)cc1; d(aIle) = CC[C@H](C)[C@@H](N)C(=O)O; d(aThr) = C[C@@H](O)[C@@H](N)C(=O)O; NMeF = CN[C@@H](Cc1ccccc1)C(=O)O; Isobutyryl = CC(C)C(=O)*

Assay [1] is described as follows: U-118MG Cancer Cell Toxicity qHTS against the NCATS CANVASS Library (AID 1347351). Note: potency is the fitted concentration of half-maximal effect. In short, it runs like this: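 Viability read-out: CellTiter-Glo luminescence after 72 h compound exposure at 37 °C/5% CO2. Cells plated at 1000/well, 4 h pre-incubation; 11-point titration. Bortezomib served as control.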
Assay [2] is described as follows: HPAF-II 24hr Apoptosis Induction qHTS against the NCATS CANVASS Library (AID 1347356). In short, it runs like this: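 Luminescent caspase-3/7 signal (DEVD substrate, Caspase-Glo) served as read-out, taken 15 min after reagent addition to HPAF-II cells exposed 24 h to compounds.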
Assay [3] in a line: HEK293 18hr Apoptosis Induction qHTS against the NCATS CANVASS Library (AID 1347357). In short, it runs like this: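 Caspase-3/7 luminescence (DEVD substrate, Caspase-Glo) after 18 h compound exposure of HEK293 cells, 500 cells/well; 11-point series; doxorubicin titration as control.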
Background: In qHTS, concentration-response curves come from the screen itself.

A short description of assay [4]: HPAF-II 18hr Apoptosis Induction qHTS against the NCATS CANVASS Library (AID 1347360). In short, it runs like this: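 Caspase-Glo 3/7 luminescence (DEVD substrate) after 15 min RT; HPAF-II, 500 cells/well, 18 h compound exposure at 37 degrees C, qHTS series; doxorubicin control 0.1nM - 4uM.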
Assay [5] in a line: HEK293 12hr Apoptosis Induction qHTS against the NCATS CANVASS Library (AID 1347361). The method in brief: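 500 HEK293 cells/well; cpds pin-transferred, 11-pt conc series; 12 h, 37 degrees C/5% CO2; Caspase-Glo 3/7 added, 15 min RT dark; luminescence.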
The subject of assay [6] is NAD(P)H diaphorase (Clostridium kluyveri). Kind of assay: Diaphorse counterscreen qHTS: Assay Interference Panel against the NCATS CANVASS Library (AID 1347362). Note: potency is the fitted concentration of half-maximal effect. The method in brief: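 Clostridium kluyveri diaphorase in PBS with 0.01% Tween-20 was preincubated 15 min at room temperature in the dark with compounds (11-point series). Resorufin fluorescence (ex 525/20, em 598/25) was read 5 min after adding resazurin/NADH.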

Assay [7] is described as follows: KB-3-1 Cancer Cell Toxicity qHTS against the NCATS CANVASS Library (AID 1347366). Note: nearly all actives have a fitted effect of over 75% in size. In short, it runs like this:
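500 KB-3-1 cells/well; compounds pin-transferred, 11-pnt series; 72 hr, 37C/5% CO2; CellTiter-Glo, 10 min RT; luminescence read-out.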

The nature of assay [8]: MCF7 Cancer Cell Toxicity qHTS against the NCATS CANVASS Library (AID 1347369). Note: potency is the fitted concentration of half-maximal effect. In short, it runs like this: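 Luminescent ATP signal (CellTiterGlo) served as the cytotoxicity read-out after MCF7 breast cancer cells had been incubated 72 hr at 37C with natural products in an 11-point titration.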
Assay [9] in a line: qHTS for ATAD5 Antagonist screened against the NCATS CANVASS Library (AID 1347370).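 Note: HEK293T cells carrying an ATAD5 luciferase reporter co-treated with 10 µM 5-fluorouridine; series mostly up to about 46 µM; nearly all actives have a fitted effect of over 65% in size.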 In short, it runs like this:
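HEK293T cells with stably integrated ATAD5-luciferase reporter, 2000/well, 5 h attachment; compounds plus 10 µM 5-fluorouridine, 16 h at 37 °C. Luciferase luminescence read, with CellTiter-Fluor viability read first.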

Assay [10] is described as follows: J3T Cancer Cell Toxicity qHTS against the NCATS CANVASS Library (AID 1347371). Note: potency is the fitted concentration of half-maximal effect. The method in brief: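 Cells plated at 500 per well, compounds pin-transferred, plates incubated 72 hr at 37C, then CellTiterGlo added and luminescence read to measure ATP content.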
Assay [11] addresses Nuclear receptor subfamily 1 group I member 3 (Homo sapiens) (UniProt Q14994). Kind of assay: qHTS for Constitutive Androstane Receptor (CAR) Antagonist screened against the NCATS CANVASS Library (AID 1347372).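 Note: cells stimulated with 50 nM CITCO agonist so inhibition reflects antagonism; series mostly up to about 46 µM.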 In short, it runs like this:
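HepG2 cells stably carrying hCAR and a CYP2B6-2.2kb luciferase reporter were exposed to compounds plus 50 nM CITCO for 24hr at 37C. CAR activity was read by ONE-Glo luminescence, with viability measured first by CellTiter-Fluor.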

For assay [12] the target is unchanged. Briefly: qHTS for Constitutive Androstane Receptor (CAR) Agonist screened against the NCATS CANVASS Library (AID 1347373).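 Note: every well also contained 1.5 µM PK11195 alongside the test compound.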 In short, it runs like this:
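HepG2-hCAR-CYP2B6 cells, 2500/well, attached 4hr; cpd + PK11195 1.5uM final; 24hr 37C 5% CO2. CellTiter-Fluor viability read, then ONE-Glo luminescence for CAR activation.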

The nature of assay [13]: 10-beta competent E. coli microbial cell viability qHTS against the NCATS CANVASS Library (AID 1347376). Note: series mostly up to about 46 µM. The method in brief:
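E. coli 10-beta, 0.2 OD; cpds 11-pt; o/n 37C, 5% CO2; BacTiter-Glo 20 min RT; luminescence (ATP) = viable cells. Daunomycin ctrl.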

A short description of assay [14]: qHTS for H2AX Agonists against the NCATS CANVASS Library (AID 1347378). Note: potency is the fitted concentration of half-maximal effect. The method in brief: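 TR-FRET readout (ex 320 nm, em 665/620 nm ratio) of phospho-H2AX (S139) in CHO-K1 lysates. Cells treated 3 hr at 37C with compound titration, 0.76% DMSO; lysis 30 min, antibody detection 24 hr at RT.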
A short description of assay [15]: qHTS for Inflammasome Signaling Inhibitors: IL-1-beta AlphaLISA screen against the NCATS CANVASS Library (AID 1347379).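 For Potency: secreted IL-1B measured as AlphaLISA emission at 615 nm; potency is the fitted concentration of half-maximal effect.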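 Note: human THP-1 cells primed with LPS then triggered with ATP.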 The method in brief: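 THP-1 cells pretreated 1 hr with compound (up to 57.5 uM final), then stimulated with LPS (250 ng/mL final) and ATP (1.25 mM final). Secreted IL-1B measured by AlphaLISA after 16 hr; glyburide as positive control.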
Assay [16] can be described thus: Cytotoxicity qHTS for assessment of Hepg2 cells membrane integrity screened against the NCATS CANVASS Library (AID 1347387). In short, it runs like this: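 qHTS, 11-pt conc. series, 0.59 nM - 46 uM final; HepG2 2000 cells/well, overnight attachment; 5 hr compound exposure 37C/5% CO2; CytoTox-ONE, 10 min RT; fluorescence ex560/em590 = LDH from damaged membranes.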

Assay [17] is described as follows: Secretion counterscreen for inhibitors of the SERCaMP assay screened against the NCATS CANVASS Library (AID 1347390).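 Note: light from luciferase secreted into medium read as a measure of general secretion.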 Note: potency is the fitted concentration of half-maximal effect. In short, it runs like this:
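Luminescence from constitutively secreted GLuc in SH-SY5Y-GLuc STOP cells, read after coelenterazine addition, served as read-out. Compounds tested 0.001 - 77 uM for 20 h at 37C; Brefeldin A as positive control.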
For orientation: The purpose of a counterscreen is to sort out artefacts and off-target activity.

The nature of assay [18]: Vero-766 cells viability qHTS against the NCATS CANVASS Library: Counterscreen for Zika virus inhibition assay (AID 1347394). Note: nearly all actives have a fitted effect of over 60% in size. Note: potency is the fitted concentration of half-maximal effect. In short, it runs like this: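 CellTiter-Glo luminescence, lower signal indicating cytotoxicity. Vero 766 cells without Zika virus, 1000 cells/well, plated overnight, then treated 72 h at 37C across an 11-point series.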
Assay [19] can be described thus: Viability qHTS for inhibitors of the SERCaMP assay screened against the NCATS CANVASS Library (AID 1347400). Note: nearly all actives have a fitted effect of over 70% in size. Note: potency is the fitted concentration of half-maximal effect. The method in brief:
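SH-SY5Y SERCaMP MJH297 cells, 1000/well; 4 h settle, 37C/5% CO2; pin-transferred cpds; 48 h; CellTiter-Glo lum. Pos ctrl bortezomib 0.0001 - 4.6 uM.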

The nature of assay [20]: Redox Reaction Profiling qHTS: Assay Interference Panel against the NCATS CANVASS Library (AID 1347401). Note: potency is the fitted concentration of half-maximal effect. In short, it runs like this:
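Resazurin (5 uM) conversion to resorufin measured with 200 uM DTT in 50 mM HEPES pH 7.3, 50 mM NaCl. Compounds tested in 11-point qHTS series. Fluorescence (ex 525/em 598 nm) read before and after 15 min dark incubation.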

Chain of Nuclear receptor subfamily 1 group I member 3 (Homo sapiens) (Q14994 whole entry, looked up): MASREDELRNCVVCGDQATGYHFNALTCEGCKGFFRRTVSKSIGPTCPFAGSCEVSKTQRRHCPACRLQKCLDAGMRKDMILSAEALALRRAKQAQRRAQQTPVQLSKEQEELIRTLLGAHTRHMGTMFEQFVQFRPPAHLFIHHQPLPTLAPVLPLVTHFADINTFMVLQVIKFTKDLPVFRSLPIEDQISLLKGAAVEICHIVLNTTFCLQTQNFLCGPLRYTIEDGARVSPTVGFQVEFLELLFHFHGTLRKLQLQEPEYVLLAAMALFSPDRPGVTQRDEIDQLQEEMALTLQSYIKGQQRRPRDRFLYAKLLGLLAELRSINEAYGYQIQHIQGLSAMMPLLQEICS

In the case of `CC[C@H](C)[C@H]1NC(=O)[C@@H](NC(=O)C(C)C)[C@@H](C)OC(=O)[C@H](COC(=O)CNC(C)=O)NC(=O)[C@@H]([C@@H](C)O)NC(=O)[C@H](Cc2ccccc2)N(C)C(=O)[C@H](c2ccc(OC)cc2)NC1=O` (Isobutyryl-T[d(aIle)][Phg(4-OMe)][NMeF][d(aThr)]S([Gly-Ac]); ester 1-C), the Potency entry in assay [1], in [3], in assay [4], in assay [6], in [7] and in [8] was “inactive” throughout. The Potency result in [9], in [10], in assay [11], in [12], in assay [14] and in assay [15] was “inactive” throughout. In addition, the Potency result in assay [17], in [18], in [19] and in [20] was “inactive” in each case. Besides, the compound was classed as inactive in assay [2], in assay [5], in assay [13] and in assay [16].
For the compound `Cc1occ2c1C(=O)c1c(cc(O)c(O)c1O)C2=O`, the Potency was 13.3 µM (active) in assay [1] and 24.4 µM (active) in assay [14]. Also, the result in [2], in [5] and in assay [16] was inactive. For the same compound, the Potency result in assay [3], in [4], in assay [7], in [8], in [9] and in assay [10] was “inactive” in each case. In addition, the Potency result in assay [11], in assay [12], in [15], in assay [17], in [19] and in assay [20] was “inactive” each time.
For the compound `C/C=C(/C)c1c(Cl)c(O)c(C)c2c1Oc1c(Cl)c(O)c(Cl)c(C)c1C(=O)O2`, the Potency result in assay [1], in [3], in assay [4], in [6], in assay [7] and in assay [8] was “inactive” each time. Also, the Potency result in assay [9], in assay [11], in [12], in assay [14], in [15] and in assay [17] was “inactive” each time. Also, the Potency result in assay [19] and in assay [20] was “inactive” in each case. For the same compound, the compound was called inactive in assay [2], in assay [5], in assay [13] and in [16]. Besides, the Potency in assay [18] was 7.41 µM (active).
For `COc1cc2c(c(O)c1O)C(=O)c1c(coc1C)C2=O`, the Potency in assay [1] was 21.1 µM (active); in assay [6], 4.31 µM (active); in assay [8] it was 7.39 µM (active); in [10], 26.4 µM (active); in assay [15], 24.3 µM (active); in assay [17], 27.2 µM (active). The Potency in assay [19] is 15.2 µM (active); in [20], 0.764 µM (active). Besides, the compound was called inactive in [2], in [5] and in assay [16]. For the same compound, the Potency result in assay [3], in assay [4], in assay [7], in assay [9] and in [11] was “inactive” in each case.
For `C=CC(CCCCC)C1C(=O)NC(=O)C1C(=O)C1C2C(C)CC(C(=O)O)CC2CC1(O)C(=O)/C=C/C` (configuration not stated), the Potency result in assay [1], in assay [3], in assay [4], in [6], in [7] and in assay [8] was “inactive” throughout. In addition, the Potency entry in assay [9], in assay [10], in assay [11], in assay [12], in assay [14] and in assay [15] was “inactive” each time. Also, the Potency entry in assay [17], in assay [18], in [19] and in assay [20] was “inactive” in each case. The compound was called inactive in assay [2], in [5], in [13] and in [16].
